Measurements published in PubChem BioAssay (Tox21).
Results filed as inconclusive are left out. Activity calls are given as the source filed them. Unless noted, calls follow the shape of the full dose curve.

Experiments:
[1] = Nuclear factor erythroid 2-related factor 2/antioxidant responsive element (Nrf2/ARE) small molecule agonists: qHTS cell viability counter screen in human keratinocytes (AID 1919968; active = well fitted curve in the direction sought with a large enough effect in the repeat runs; an effect the other way counts as inactive or inconclusive; also: nearly all actives have a fitted effect of over 55% in size; also: potency is read from the fitted curve at half-maximal effect)
In short: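 CellTiter-Fluor fluorescence, read 1 h after reagent, gave viability in the same wells as the ARE-luciferase assay. KeratinoSens cells (1,500/well) had 23 h compound exposure at 37 C/5% CO2 following 5 h plating.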

[2] = Nuclear factor erythroid 2-related factor 2/antioxidant responsive element (Nrf2/ARE) small molecule agonists: luciferase reporter gene qHTS assay in human keratinocytes (AID 1919969); also: nearly all actives have a fitted effect of over 35% in size; also: potency is read from the fitted curve at half-maximal effect
[3] = target: Gonadotropin-releasing hormone receptor (Homo sapiens) (UniProt P30968); experiment: Human gonadotropin-releasing hormone receptor (GnRHR) small molecule agonists, calcium flux assay in GnRHR-HEK293 cells (AID 1920063); also: nearly all actives have a fitted effect of over 35% in size
Chain of Gonadotropin-releasing hormone receptor (Homo sapiens) (P30968 whole entry, looked up): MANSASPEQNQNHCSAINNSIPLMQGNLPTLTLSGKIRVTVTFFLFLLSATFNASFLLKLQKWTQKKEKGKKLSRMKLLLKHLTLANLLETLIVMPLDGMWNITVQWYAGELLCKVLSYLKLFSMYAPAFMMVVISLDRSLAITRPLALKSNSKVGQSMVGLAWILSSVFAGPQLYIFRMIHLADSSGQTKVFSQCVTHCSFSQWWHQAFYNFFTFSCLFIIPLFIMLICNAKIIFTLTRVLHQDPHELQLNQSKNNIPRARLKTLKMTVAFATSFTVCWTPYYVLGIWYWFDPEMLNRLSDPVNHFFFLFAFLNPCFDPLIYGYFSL
In short: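 Agonist mode: compounds at 15 concentrations, in triplicate, went onto calcium dye-loaded GnRHR-HEK293 cells. Intracellular calcium was then followed as 480/540 nm fluorescence at 1 s intervals over 3 min.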

[4] = target: KiSS-1 receptor (Homo sapiens) (UniProt Q969F8); experiment: Human kisspeptin (KISS1R) small molecule agonists, calcium flux assay in KISS1R-HEK293 cells (AID 1920064; active = well fitted curve in the direction sought with a large enough effect in the repeat runs; an effect the other way counts as inactive or inconclusive)
Chain of KiSS-1 receptor (Homo sapiens) (Q969F8 whole entry, looked up): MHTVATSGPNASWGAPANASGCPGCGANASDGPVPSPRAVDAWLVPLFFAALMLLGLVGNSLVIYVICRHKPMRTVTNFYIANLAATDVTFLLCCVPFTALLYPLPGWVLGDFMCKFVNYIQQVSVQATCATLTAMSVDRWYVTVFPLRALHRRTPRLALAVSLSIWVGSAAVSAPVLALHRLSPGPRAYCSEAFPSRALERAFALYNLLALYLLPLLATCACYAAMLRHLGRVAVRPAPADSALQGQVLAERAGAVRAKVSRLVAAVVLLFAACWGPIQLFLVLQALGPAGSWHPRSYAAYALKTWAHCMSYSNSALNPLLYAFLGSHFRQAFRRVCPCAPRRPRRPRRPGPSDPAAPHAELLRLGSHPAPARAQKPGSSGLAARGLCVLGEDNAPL
In short: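 Agonist mode: intracellular calcium rise tracked at 1 s intervals over 3 min (480/540 nm) immediately after compound addition to dye-loaded KISS1R-HEK293 stable cells. Each compound tested at 15 concentrations in triplicate.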

[5] = G protein-coupled receptor (GPCR) small molecule agonists, calcium flux assay: HEK293 wild type cell line counter screen (AID 1920065)
In short: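 Calcium flux counter screen: compound added in agonist mode at 15 concentrations in triplicate to dye-loaded parental HEK293 cells. Fluorescence (480/540) read kinetically for 3 min; ATP served as positive control.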

[6] = p53 small molecule agonists, cell-based qHTS assay with rat liver microsomes (AID 1963578)
In short: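 Cells carrying a p53 response element–beta-lactamase reporter were plated and rested 5 h, then dosed with compound in DMSO plus rat liver microsomes and NADPH, each at 0.5 mg/mL final. After 16 h at 37 C, LiveBLAzer substrate was added for 2 h.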

[7] = p53 small molecule agonists, cell-based qHTS assay with human liver microsomes: qHTS cell viability counter screen (AID 1963579); also: nearly all actives have a fitted effect of over 45% in size; also: potency is read from the fitted curve at half-maximal effect
In short: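 Cytotoxicity counter screen: p53RE-bla, 4,000 cells/well; 5 h settle, 37 C/5% CO2; cpd + HLM 0.5 mg/mL + NADPH 0.5 mg/mL (final); 16 h, 37 C; CellTiter-Glo, 30 min RT, luminescence.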

[8] = p53 small molecule agonists, cell-based qHTS assay with rat liver microsomes: qHTS cell viability counter screen (AID 1963580); also: nearly all actives have a fitted effect of over 45% in size; also: potency is read from the fitted curve at half-maximal effect
In short: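 Cytotoxicity counter screen: intracellular ATP read by CellTiter-Glo luminescence in the p53 reporter wells. HCT-116 p53RE-bla cells were treated for 16 h at 37 C alongside rat liver microsomes and NADPH, each 0.5 mg/mL final.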

[9] = p53 small molecule agonists, cell-based qHTS assay: qHTS cell viability counter screen (AID 1963581); also: nearly all actives have a fitted effect of over 45% in size; also: potency is read from the fitted curve at half-maximal effect
In short: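 Counter screen read by CellTiter-Glo luminescence (ATP content, 30 min at room temperature), run in the same wells as the beta-lactamase reporter read. HCT-116 p53RE-bla cells saw compounds for 16 h at 37 C.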

[10] = target: 5-hydroxytryptamine receptor 2A (Homo sapiens) (UniProt P28223); experiment: 5-hydroxytryptamine receptor 2A (HTR2A) small molecule antagonists, cell-based qHTS assay (AID 1963586); also: nearly all actives have a fitted effect of over 45% in size
Chain of 5-hydroxytryptamine receptor 2A (Homo sapiens) (P28223 whole entry, looked up): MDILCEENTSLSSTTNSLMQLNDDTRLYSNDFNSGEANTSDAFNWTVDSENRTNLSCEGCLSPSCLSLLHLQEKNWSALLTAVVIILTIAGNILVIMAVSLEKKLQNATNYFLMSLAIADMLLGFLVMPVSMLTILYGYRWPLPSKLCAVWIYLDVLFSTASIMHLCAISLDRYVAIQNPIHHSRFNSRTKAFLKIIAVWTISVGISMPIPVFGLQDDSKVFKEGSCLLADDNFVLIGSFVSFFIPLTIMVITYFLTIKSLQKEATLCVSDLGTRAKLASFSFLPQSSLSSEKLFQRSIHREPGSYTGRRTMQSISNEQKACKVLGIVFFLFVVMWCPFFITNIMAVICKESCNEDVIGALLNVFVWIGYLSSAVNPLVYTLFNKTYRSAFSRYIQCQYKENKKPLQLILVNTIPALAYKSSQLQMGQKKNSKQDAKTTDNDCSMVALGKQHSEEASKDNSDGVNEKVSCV
In short: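 CHO cells stably expressing human HTR2A were plated for 18 h at 37 C, then loaded with calcium dye for 1 h. Compounds were preincubated 5 min at room temperature before DOI (4 nM solution) was added. Kinetic fluorescence was read for 3 min.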

[11] = target: 5-hydroxytryptamine receptor 2A (Homo sapiens) (UniProt P28223); experiment: 5-hydroxytryptamine receptor 2A (HTR2A) small molecule agonists, cell-based qHTS assay (AID 1963587); also: nearly all actives have a fitted effect of over 30% in size
In short: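 Kinetic calcium-flux fluorescence (2 min, 1 sec intervals) after compound addition in agonist mode. HTR2A-CHO cells were cultured 18 h, then dye-loaded 1 h at 37 C.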

[12] = target: Muscarinic acetylcholine receptor M1 (Homo sapiens) (UniProt P11229); experiment: Cholinergic receptor muscarinic 1 (CHRM1) small molecule antagonists, cell-based qHTS assay (AID 1963588); also: nearly all actives have a fitted effect of over 40% in size
Chain of Muscarinic acetylcholine receptor M1 (Homo sapiens) (P11229 whole entry, looked up): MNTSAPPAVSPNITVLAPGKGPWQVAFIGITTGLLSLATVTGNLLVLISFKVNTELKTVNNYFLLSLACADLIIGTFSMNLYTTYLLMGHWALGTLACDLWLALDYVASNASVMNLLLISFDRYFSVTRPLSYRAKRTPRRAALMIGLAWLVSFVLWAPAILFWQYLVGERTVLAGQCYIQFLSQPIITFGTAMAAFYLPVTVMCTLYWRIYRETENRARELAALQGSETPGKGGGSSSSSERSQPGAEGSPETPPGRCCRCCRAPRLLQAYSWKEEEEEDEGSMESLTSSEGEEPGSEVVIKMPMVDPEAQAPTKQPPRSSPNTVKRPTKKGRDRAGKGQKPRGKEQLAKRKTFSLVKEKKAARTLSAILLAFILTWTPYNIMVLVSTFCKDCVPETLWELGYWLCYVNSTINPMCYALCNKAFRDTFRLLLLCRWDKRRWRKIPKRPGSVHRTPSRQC
In short: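 Compounds were tested at 15 concentrations in three independent runs. Dye-loaded CHRM1-CHO cells were exposed 5 min at room temperature before stimulation by acetylcholine added at 50nM. Intracellular calcium was read kinetically on FDSS for 3 min.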

[13] = target: Muscarinic acetylcholine receptor M1 (Homo sapiens) (UniProt P11229); experiment: Cholinergic receptor muscarinic 1 (CHRM1) small molecule agonists, cell-based qHTS assay (AID 1963589); also: nearly all actives have a fitted effect of over 35% in size
In short: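 Agonist-mode calcium-flux screen: compounds at 15 concentrations, three independent runs, were pin-transferred onto dye-loaded human CHRM1-CHO cells. Fluorescence was then recorded kinetically every second over minutes.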

[14] = cAMP Responsive Elements (CRE) small molecule agonists, cell-based qHTS assay (AID 1963590)
In short: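 Agonist mode: compound added to CRE-bla HEK 293T cells (2,000/well, 18 h after plating) for 3 h at 37 C/5% CO2. Reporter activity detected via FRET beta-lactamase substrate, 2 h room-temperature loading.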

[15] = cAMP Responsive Elements (CRE) small molecule antagonists, cell-based qHTS assay (AID 1963591; active = well fitted inhibition curve with a large enough effect in the signal ratio in the repeat runs, not every such curve was filed as active; the % refers to the signal ratio)
In short: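 Antagonist mode: compounds are added alongside the adenylyl cyclase activator NKH477 (0.25 uM final) to CRE-bla HEK293T cells for 3 h. LiveBLAzer FRET substrate, 2 h at room temperature, reports bla expression.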

[16] = target: Beta-2 adrenergic receptor (Homo sapiens) (UniProt P07550); experiment: Adrenergic beta2 receptor (ADRB2) small molecule antagonists, cell-based qHTS assay (AID 1963592); also: series mostly up to about 92 µM; nearly all actives have a fitted effect of over 50% in size
Chain of Beta-2 adrenergic receptor (Homo sapiens) (P07550 whole entry, looked up): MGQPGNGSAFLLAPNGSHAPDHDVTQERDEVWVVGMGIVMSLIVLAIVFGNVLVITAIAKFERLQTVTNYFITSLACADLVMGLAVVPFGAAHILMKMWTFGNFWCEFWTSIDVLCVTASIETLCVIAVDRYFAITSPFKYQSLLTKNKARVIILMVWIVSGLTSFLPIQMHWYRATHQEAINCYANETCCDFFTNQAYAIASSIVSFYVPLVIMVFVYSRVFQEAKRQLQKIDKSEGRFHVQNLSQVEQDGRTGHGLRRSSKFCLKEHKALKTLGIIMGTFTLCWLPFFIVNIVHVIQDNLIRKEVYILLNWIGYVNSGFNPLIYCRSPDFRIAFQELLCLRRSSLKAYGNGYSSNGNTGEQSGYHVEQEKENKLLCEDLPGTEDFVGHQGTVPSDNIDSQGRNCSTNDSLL
In short: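 Assay format: CHO-ADRB2 cells, 18-20hr seeding at 37C/5% CO2, then compound plus 1nM isoproterenol agonist mix for 0.5hr RT. Homogeneous time-resolved fluorescence cAMP detection after 1hr, expressed as 665/615 nm ratio.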

[17] = target: Beta-2 adrenergic receptor (Homo sapiens) (UniProt P07550); experiment: Adrenergic beta2 receptor (ADRB2) small molecule agonists, cell-based qHTS assay (AID 1963593);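 also: CHO cells stably overexpressing human ADRB2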
In short: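 CHO cells stably over-expressing ADRB2 were plated overnight at 37C, then dosed with compounds plus a stimulation mix containing 100uM IBMX and 25uM Ro-20-1724 for 0.5hr at room temperature. cAMP was measured by HTRF competition, 1hr.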

[18] = target: D(2) dopamine receptor (Homo sapiens) (UniProt P14416); experiment: Dopamine D2 receptor (DRD2) small molecule antagonists, cell-based qHTS assay (AID 1963595; active = well fitted inhibition curve with a large enough effect in the signal ratio in the repeat runs, with a control signal flat; the % refers to the signal ratio; also: potency is read from the fitted curve at half-maximal effect)
Chain of D(2) dopamine receptor (Homo sapiens) (P14416 whole entry, looked up): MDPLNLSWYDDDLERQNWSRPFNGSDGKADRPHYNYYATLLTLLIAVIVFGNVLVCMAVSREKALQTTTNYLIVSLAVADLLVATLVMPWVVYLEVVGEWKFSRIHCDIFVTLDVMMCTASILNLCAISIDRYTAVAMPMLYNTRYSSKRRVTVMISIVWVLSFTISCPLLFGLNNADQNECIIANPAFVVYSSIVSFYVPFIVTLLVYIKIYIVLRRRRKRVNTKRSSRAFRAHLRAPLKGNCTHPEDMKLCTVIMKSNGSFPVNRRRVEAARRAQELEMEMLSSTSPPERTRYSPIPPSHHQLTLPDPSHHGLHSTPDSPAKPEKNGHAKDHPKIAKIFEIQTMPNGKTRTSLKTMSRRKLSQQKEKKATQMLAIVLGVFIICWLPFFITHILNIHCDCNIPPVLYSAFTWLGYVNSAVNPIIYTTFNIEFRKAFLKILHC
In short: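 HEK293 cells stably expressing DRD2 were preincubated with 0.1 mM Ro20-1724, then with compound for 10 min at room temperature. Cells were stimulated with 200 nM NKH477 plus 12 nM quinpirole for 30 min, and cAMP was read by HTRF.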

[19] = p53 small molecule agonists, cell-based qHTS assay (AID 1963582; active = well fitted activation curve with a large enough effect in the signal ratio in the repeat runs, not every such curve was filed as active; the % refers to the signal ratio; also: potency is read from the fitted curve at half-maximal effect)
In short: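 Read-out is beta-lactamase FRET fluorescence after 2 h at room temperature with LiveBLAzer B/G substrate. p53 response element-bla cells were treated 16 h at 37 C with compounds in DMSO, added 5 h after seeding.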

[20] = target: D(2) dopamine receptor (Homo sapiens) (UniProt P14416); experiment: Dopamine D2 receptor (DRD2) small molecule agonists, cell-based qHTS assay (AID 1963594); also: nearly all actives have a fitted effect of over 35% in size
In short: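 cAMP accumulation in DRD2-HEK293 cells measured by HTRF after 1 h detection; compounds added 10 min before NKH477 (200nM […]) forskolin-analogue stimulation, 30 min at room temperature, with Ro20-1724 present at 0.1 mM final.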

Measured: Potency

COCCc1ccc(OCC2CO2)cc1 (centres undefined)
not listed: [19] | [20]
inactive: all other assays above

CC1=CC(=O)/C(=C(/C)O)C(=O)O1
not listed: [9] | [10] | [17] | [18]
inactive: all other assays above

Cc1coc2ccccc2c1=O
not listed: [9]
inactive: all other assays above

CN(C)c1ccc(C2(c3ccc(N(C)C)cc3)OC(=O)c3cc(N(C)C)ccc32)cc1
active: [7] 18.2 µM
not listed: [12] | [17] | [19]
inactive: all other assays above

NC(=O)n1c(O)c(C(=O)c2cccs2)c2cc(Cl)ccc21
active: [2] 26.6 µM
not listed: [11] | [14] | [15] | [17] | [19] | [20]
inactive: all other assays above

CCCCCCCCCCCCN1CCCCCC1=O
active: [1] 61.1 µM
not listed: [9] | [12]
inactive: all other assays above

Nc1ccc2ccccc2c1S(=O)(=O)O
active: [2] 44.1 µM
not listed: [17] | [18] | [19]
inactive: all other assays above

O=C1CCCc2c1cc1ccc3cccc4ccc2c1c34
active: [2] 34.8 µM
not listed: [9] | [14] | [17] | [19] | [20]
inactive: all other assays above

O=C(O)COc1ccc2ccccc2c1
not listed: [14] | [15] | [17] | [19]
inactive: all other assays above

Oc1ccc2c(c1)-c1ccccc1C2
not listed: [9] | [15] | [17]
inactive: all other assays above

CC(C)(C)CC(C)(C)c1ccccc1O
inactive: [2] | [3] | [4] | [5] | [6] | [12] | [13] | [16] | [20]
active: [1] 27.4 µM | [7] 41 µM | [8] 41 µM | [18] 61.4 µM

Nc1nc(F)nc2c1ncn2[C@@H]1O[C@H](CO)[C@@H](O)[C@@H]1O
not listed: [10] | [11] | [12] | [13] | [14] | [19]
inactive: all other assays above

CNCc1cc(F)ccc1Oc1ccc(Cl)c(Cl)c1
active: [1] 27.3 µM
not listed: [10] | [11] | [12] | [15] | [18] | [20]
inactive: all other assays above

Cc1oc(-c2ccccc2)nc1CCOc1cccc2c1ccn2CCC(=O)O
not listed: [11] | [14] | [15] | [17] | [19]
inactive: all other assays above

O=c1[nH]c(=O)n([C@H]2C[C@H](O)[C@@H](CO)O2)cc1F
active: [19] 0.446 µM
inactive: [1] | [2] | [3] | [4] | [5] | [6] | [7] | [8] | [18]

CC1(C)[C@@H](OC(=O)CCC(=O)O)CC[C@]2(C)[C@H]3C(=O)C=C4[C@@H]5C[C@@](C)(C(=O)O)CC[C@]5(C)CC[C@@]4(C)[C@]3(C)CC[C@@H]12
not listed: [15] | [17] | [19]
inactive: all other assays above

CC(C)(C)CC(C)(C)c1ccc(O)c(Cc2ccc(Cl)cc2Cl)c1
active: [1] 8.41 µM | [9] 8.9 µM
not listed: [10] | [13] | [14] | [15] | [18] | [19]
inactive: all other assays above
